Test results taken from PubChem BioAssay (EPA / NIEHS).
Records with an inconclusive call do not appear. More than one record can exist for a structure, and the calls need not agree. The source made the active and inactive calls. Rule for the calls, unless noted: active = hit-call score of the fitted dose curve at least 0.9, where 1 is the maximum; inconclusive = response in the unintended direction; inactive = score below 0.9.

Test system: not listed separately
Assay: IUF_NPC1_cytotoxicity_72hr: Cytotoxicity Assessment at 72 hours in the Leibniz Research Institute for Environmental Medicine (IUF) Neural Progenitor Cell Proliferation Assay (NPC1) (AID 2284332);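 note: rising LDH signal means more cytotoxicity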
Conditions: not given
Method in brief: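 Cytotoxicity by LDH membrane-integrity assay on medium supernatants, fluorescence via resazurin reduction, after 3-day single exposure of primary hNPC spheres at 37C, pH 7.2-7.6 with growth factors. Fitted upward against baseline.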

SMILES | outcome
CN/C(=N\[N+](=O)[O-])NCc1cnc(Cl)s1 | inactive
CCSC(=O)N1CCCCCC1 | inactive
CS(=O)(=O)c1cc(C(F)(F)F)ccc1C(=O)c1cnoc1C1CC1 | inactive
CC(C)(C)C(=O)C(Oc1ccc(Cl)cc1)n1cncn1 (stereo not given) | inactive
COP(=S)(OC)SCn1nnc2ccccc2c1=O | inactive
CNC(=O)Oc1cccc2ccccc12 | inactive
CCOP(=O)(OCC)Oc1nc(Cl)c(Cl)cc1Cl | inactive
CCNC(=O)NC(=O)C(C#N)=NOC | inactive
COC(=O)N(C(=O)N1CO[C@@]2(C(=O)OC)Cc3cc(Cl)ccc3C2=N1)c1ccc(OC(F)(F)F)cc1 | inactive
O=C(Nc1ccccc1-c1ccc(Cl)cc1)c1cccnc1Cl | inactive
Cc1c(COC(=O)[C@@H]2[C@H](/C=C(\Cl)C(F)(F)F)C2(C)C)cccc1-c1ccccc1 | inactive
CC1(C)C(C=C(Cl)Cl)C1C(=O)OC(C#N)c1cccc(Oc2ccccc2)c1 (stereo not given) | inactive
N#CN=C1SCCN1Cc1ccc(Cl)nc1 | inactive
C=C(C)CN(CC)c1c([N+](=O)[O-])cc(C(F)(F)F)cc1[N+](=O)[O-] | inactive

Test system: not listed separately
Assay: CCTE_Mundy_HCI_iCellGluta_NOG_NeuronCount: CCTE's Neurite Outgrowth Assay in iCellGluta cells for Neuron Count, Mundy Lab (AID 2284340);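 note: cells fixed about 48 h after compound addition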
Conditions: not given
Method in brief: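 Neuron count read by automated high-content imaging of Hoechst 33342 and betaIII-tubulin/Alexa Fluor-488 labelling in human iPSC glutamatergic neurons. Activity fitted relative to DMSO.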

SMILES | outcome | AC50
CN/C(=N\[N+](=O)[O-])NCc1cnc(Cl)s1 | inactive | 
CCSC(=O)N1CCCCCC1 | inactive | 
CS(=O)(=O)c1cc(C(F)(F)F)ccc1C(=O)c1cnoc1C1CC1 | inactive | 
CC(C)(C)C(=O)C(Oc1ccc(Cl)cc1)n1cncn1 (stereo not given) | inactive | 
COP(=S)(OC)SCn1nnc2ccccc2c1=O |  | 24.4 µM (active)
CNC(=O)Oc1cccc2ccccc12 | inactive | 
CCNC(=O)NC(=O)C(C#N)=NOC | inactive | 
COC(=O)N(C(=O)N1CO[C@@]2(C(=O)OC)Cc3cc(Cl)ccc3C2=N1)c1ccc(OC(F)(F)F)cc1 | inactive | 
CO/N=C(/C1=NOCCO1)c1ccccc1Oc1ncnc(Oc2ccccc2Cl)c1F |  | 39.4 µM (active)
O=C(Nc1ccccc1-c1ccc(Cl)cc1)c1cccnc1Cl | inactive | 50 µM (active)
Cc1c(COC(=O)[C@@H]2[C@H](/C=C(\Cl)C(F)(F)F)C2(C)C)cccc1-c1ccccc1 |  | 12.8 µM (active)
CC1(C)C(C=C(Cl)Cl)C1C(=O)OC(C#N)c1cccc(Oc2ccccc2)c1 (stereo not given) | inactive | 
N#CN=C1SCCN1Cc1ccc(Cl)nc1 | inactive | 
C=C(C)CN(CC)c1c([N+](=O)[O-])cc(C(F)(F)F)cc1[N+](=O)[O-] |  | 31.1 µM (active)

Test system: not listed separately
Assay: CCTE_Mundy_HCI_iCellGluta_NOG_NeuriteCount: CCTE's Neurite Outgrowth Assay in iCellGluta cells for Neurite Count, Mundy Lab (AID 2284342);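 note: chemical exposure about 48 hours starting 2 hours after plating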
Conditions: not given

SMILES | outcome | AC50
CN/C(=N\[N+](=O)[O-])NCc1cnc(Cl)s1 | inactive | 
CCSC(=O)N1CCCCCC1 | inactive | 
CS(=O)(=O)c1ccc(C(=O)C2C(=O)CCCC2=O)c([N+](=O)[O-])c1 | inactive | 
CS(=O)(=O)c1cc(C(F)(F)F)ccc1C(=O)c1cnoc1C1CC1 | inactive | 
CC(C)(C)C(=O)C(Oc1ccc(Cl)cc1)n1cncn1 (stereo not given) | inactive | 
COP(=S)(OC)SCn1nnc2ccccc2c1=O |  | 24.4 µM (active)
CNC(=O)Oc1cccc2ccccc12 | inactive | 
CCNC(=O)NC(=O)C(C#N)=NOC | inactive | 
COC(=O)N(C(=O)N1CO[C@@]2(C(=O)OC)Cc3cc(Cl)ccc3C2=N1)c1ccc(OC(F)(F)F)cc1 | inactive | 
CO/N=C(/C1=NOCCO1)c1ccccc1Oc1ncnc(Oc2ccccc2Cl)c1F |  | 24.4 µM (active)
O=C(Nc1ccccc1-c1ccc(Cl)cc1)c1cccnc1Cl | inactive | 38.3 µM (active)
Cc1c(COC(=O)[C@@H]2[C@H](/C=C(\Cl)C(F)(F)F)C2(C)C)cccc1-c1ccccc1 |  | 10.6 µM (active)
N#CN=C1SCCN1Cc1ccc(Cl)nc1 | inactive | 
C=C(C)CN(CC)c1c([N+](=O)[O-])cc(C(F)(F)F)cc1[N+](=O)[O-] |  | 26.5 µM (active)

Test system: SERPINA7 (gene 6906)
Assay: CCTE_GLTED_hTBG: CCTE's human Thyroxine-binding Globulin (TBG) Inhibition Assay, Great Lakes Toxicology and Ecology Division (GLTED) Lab (AID 2284343);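 note: active chemicals lower fluorescence versus DMSO baseline by displacing probe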
Conditions: not given
Method in brief: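 Cell-free displacement of the fluorescent probe ANSA from human thyroxine-binding globulin after 2 h exposure. Read-out at ex 380/em 475 nm; DMSO baseline.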

SMILES | outcome | AC50
CCOC(=O)C(C)OC(=O)c1cc(Oc2ccc(C(F)(F)F)cc2Cl)ccc1[N+](=O)[O-] (stereo not given) | inactive | 
CCCCC(O)(Cn1cncn1)c1ccc(Cl)cc1Cl (stereo not given) |  | 11.3 µM (active)
OC(c1ccc(Cl)cc1)(c1ccc(Cl)cc1)C(Cl)(Cl)Cl |  | 5.3 µM (active)
CCCCOCN(C(=O)CCl)c1c(CC)cccc1CC |  | 19.1 µM (active)
CC(C)Oc1cccc(NC(=O)c2ccccc2C(F)(F)F)c1 |  | 50 µM (active)
CCOP(=O)(OCC)Oc1nc(Cl)c(Cl)cc1Cl |  | 14.9 µM (active)
CCCN(CC)CC1COC2(CCC(C(C)(C)C)CC2)O1 (stereo not given) | inactive | 
Cn1c(-c2ccccc2)cc(-c2ccccc2)[n+]1C | inactive | 
CC1(C)CCC(=Cc2ccc(Cl)cc2)C1(O)Cn1cncn1 (stereo not given) |  | 36.4 µM (active)
C=C(C)CN(CC)c1c([N+](=O)[O-])cc(C(F)(F)F)cc1[N+](=O)[O-] |  | 8.89 µM (active)

Test system: not listed separately
Assay: CCTE_Deisenroth_H295R-HTRF_384WELL_ESTRADIOL: CCTE's H295R-HTRF Assay Evaluation of Estradiol Concentration, Deisenroth Lab (AID 2284361; active = hit-call score of the fitted dose curve at least 0.9, where 1 is the maximum; inactive = score below 0.9)
Conditions: actives raise or lower the signal
Experimental: CCTE_Deisenroth_H295R-HTRF_384WELL assay is a cell-based, multiplex-readout assay that uses H295R, a human adrenocortical carcinoma cell line, with measurements taken at 48 hours after chemical dosing in a 384-well microplateCCTE_Deisenroth_H295R-HTRF_384WELL_ESTRADIOL is one of 3 assay components calculated in the CCTE_Deisenroth_H295R-HTRF_384WELL assay (2 hormones and 1 viability components). It is designed to make measurements of hormone induction, a form of inducible reporter, as detected with Homogenous Time Resolved Fluorescence immunoassay technology.This assay endpoint, CCTE_Deisenroth_H295R-HTRF_384WELL_ESTRADIOL, was analyzed with bidirectional fitting relative to DMSO as the negative control and baseline of activity. Using a type of inducible reporter, gain or loss-of-signal activity using Homogenous Time Resolved Fluorescence technology was used to understand synthesis of estradiol in the H295R cell line at 48hr of chemical exposure. To generalize the intended target to other relatable targets, this assay endpoint is annotated to the steroid hormone intended target family, where the subfamily is estrogens.
Standard operating procedures for the cell culture medium, maintenance, expansion, and cryopreservation of the NCI-H295R adrenocortical carcinoma adherent cell line were adopted directly from guideline specifications7,13. The assay workflow follows a three-day protocol consistent with the paradigm defined in OECD TG 456 and U.S. EPA OCSPP Guideline 890.1550. On day 0, cells are plated in 384-well microplates and acclimated for 24 hours. On Day 1, test chemicals are dispensed into separate 384-well microplates in a nine-point 2X dilution series (0.002 - 200 uM). […] Fluorescent endpoint measurements are conducted with a microplate reader equipped with an HTRF-compatible filter set (ex: 320 (10) […]; em: 620 (10) and 665 (10) nM). […] After collecting conditioned medium samples on Day 3, the viability assay is immediately performed and luminescence readings measured on a microplate reader. […]

SMILES | outcome
CCSC(=O)N1CCCCCC1 | inactive
CC(C)(C)C(=O)C(Oc1ccc(Cl)cc1)n1cncn1 (stereo not given) | inactive
CCCCC(C#N)(Cn1cncn1)c1ccc(Cl)cc1 (stereo not given) | inactive

Test system: not listed separately
Assay: CCTE_Deisenroth_H295R-HTRF_384WELL_TESTOSTERONE: CCTE's H295R-HTRF Assay Evaluation of Testosterone Concentration, Deisenroth Lab (AID 2284373; active = hit-call score of the fitted dose curve at least 0.9, where 1 is the maximum; inactive = score below 0.9)
Conditions: actives raise or lower the signal
Method in brief: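 Testosterone secreted into medium was quantified by direct HTRF immunoassay after a 48 h treatment of H295R adrenocortical cells (nine concentrations, 0.001–100 uM final). Gain or loss fitted relative to DMSO; CellTiter-Glo viability read on same plates.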

SMILES | outcome | AC50
CCSC(=O)N1CCCCCC1 | inactive | 
CC(C)(C)C(=O)C(Oc1ccc(Cl)cc1)n1cncn1 (stereo not given) |  | 8.94 µM (active)
CCCCC(C#N)(Cn1cncn1)c1ccc(Cl)cc1 (stereo not given) | inactive | 
